tim23-1 inh – growth inhibitors of tim23-1 mutant yeast; S. cerevisiae tim23-1 growth, BacTiter-Glo luminescence, 24 h; inhibition, % at 20 µM; 330,000 tested, 1.3% active;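 active = growth inhibition of the mutant yeast at or above 50%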;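 note: temperature-sensitive mutant grown at 25 °C; plate controls were DMSO-treated mutant yeast for no effect and medium wells lacking yeast for full effect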
tim10-1 inh – tim10-1 yeast growth inhibition. S. cerevisiae tim10-1 ts strain growth, BacTiter-Glo, 24 h. 330,000 tested, 2.2% active. AID 463190. inhibition, % at 20 µM;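 active = inhibition of at least 40%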;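 note: mutant grown at 25 °C; 0% = DMSO wells with yeast and 100% = wells holding no yeast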
NALP1 inh – inhibitors of NALP1 inflammasome in yeast | S. cerevisiae NALP1/ASC/caspase-1 growth, X-gal OD620, 72 h | 280,000 tested, 0.61% active | inhibition, % at 10 µM; in the data active = inhibition mostly above about 24%, no sharp cut-off; inactive = mostly below about 32%
NLRP3 yeast inh – NALP3 inhibition in yeast; Yeast reconstituted NLRP3/ASC/caspase-1, beta-gal luminescence, 24 h; inhibition, % at 10 µM; 330,000 tested, 0.39% active; AID 2825;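 active = inhibition of 50% or more; inactive = inhibition below 50%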;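 note: plate controls were induced DMSO wells for no effect and uninduced yeast grown without galactose for full effect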
TIM10 inh – TIM10 yeast growth inhibition | S. cerevisiae TIM10 strain growth, BacTiter-Glo luminescence, 24 h | inhibition, % at 10 µM | 330,000 tested, 1.4% active | AID 463195;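 active = inhibition of 40% or more at the single tested concentration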;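 note: wild-type TIM10 isogenic control strain grown at permissive 25 °C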
SKKanGAS inh – blocks kanamycin growth of S. pyogenes SKKanGAS strain; BacTiter-Glo, 6 h; inhibition, % at 7.5 µM; 300,000 tested, 1.3% active;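 active = mean replicate score, as percent of positive control median, at least 50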;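 note: strain carries kanamycin resistance gene driven by streptokinase promoter and grows in 40 µg/ml kanamycin; loss of luminescence reflects streptokinase promoter inhibition or plain growth inhibition; 0% = median of DMSO wells and 100% = positive control at its reference dose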
* = called active by the depositor; ? = inconclusive; . = no result shown. Compounds with a hit are over-represented: about 4.9% of the library has one in this group of screens.

SMILES	tim23-1 inh	tim10-1 inh	NALP1 inh	NLRP3 yeast inh	TIM10 inh	SKKanGAS inh
O=C1CCCN1CC(O)CS(=O)(=O)Cc1ccc(Cl)cc1 (stereo unspecified)	11.5	-8.2	.	5.1	-15.4	-2.5
Cc1ccccc1/C=N/Nc1ccnc2cc(Cl)ccc12	.	.	51.0*	.	.	-28.1
CC(C)(C)C(=O)NC(=S)NNC(=O)c1ccc(Cl)cc1Cl	-5.5	-39.8	7.2	19.9	-40.7	73.3*
CCCOc1ccc(C(=O)NNC(=S)NC(C)=O)cc1	-29.1	4.0	6.1	35.2	-121.4	93.0*
CN(CC(=O)Nc1ccccc1Cl)C(=O)COC(=O)c1cccs1	13.6	5.7	.	16.5	2.4	.
COc1c(Cl)cnn(-c2ccc(Cl)c(Cl)c2)c1=O	12.8	0.1	37.3*	15.6	-2.5	18.7
O=C(Nc1ccccc1)C1CC2CCC1C2 (stereo unspecified)	21.2	-5.5	24.5	4.7	6.4	0.2
COc1ccc(CCN(C)CCCN2CC(c3ccccc3)CC2=O)cc1OC (stereo unspecified)	5.8	9.9	22.5*	16.0	-11.1	-5.6
COC(=O)c1ccc(N/C=C/C(=O)c2ccccc2)cc1	12.2	4.8	3.6	11.7	-6.3	9.6
COc1ccc(-c2cccc(C3CC=CC4C3C(=O)N(Cc3ccccc3)C4c3ccc4ccccc4c3)c2)cc1 (stereo unspecified)	31.4	29.4	1.6	32.0	35.2	-4.9
O=C(OCc1nnc(-c2ccc(Cl)cc2)o1)c1ccncc1	23.1	9.5	1.0	8.0	-1.0	-2.9
Cc1ccc(S(=O)(=O)N2CCCN(C(=O)CNC(=O)c3cccc(C)c3)CC2)cc1	13.2	7.6	.	6.0	5.0	.
Cc1cccc(C)c1OCc1cc(C(=O)N2CCNC(=O)C2)no1	14.7	-11.5	27.4	20.7	-4.1	-2.3
O=C(c1sc2cc(F)ccc2c1Cl)N1CCN(c2ccccc2)CC1	35.9	29.0	36.7	9.2	12.9	-1.1
O=C(NNC(=O)c1cc2ccccc2cc1O)c1cccs1	39.0	-11.5	-7.1	15.1	12.7	0.9
O=[N+]([O-])c1cc(/C=N\Nc2nc(-c3ccccc3)cs2)ccc1O	3.1	14.8	-4.7	0.7	23.8	?
OC(CNCCC(c1ccccc1)c1ccccc1)COc1ccccc1 (stereo unspecified)	15.1	21.5	33.4*	22.7	17.3	2.4
CC(C)Sc1cc(N2CCCC2)nc(-c2ccc(F)cc2)n1	12.3	-3.8	11.5	16.6	-5.6	76.0*
CC(C)(C)c1ccc(C(=O)NC(=S)NNC(=O)c2cccs2)cc1	.	.	26.8	.	.	103.7*
COc1ccc(CCn2c(SCCN3CCCCC3)nc3ccccc3c2=O)cc1OC	-2.7	6.5	34.1*	-2.9	10.1	-6.4
N#Cc1ccccc1S(=O)(=O)N1CCN(C(=O)[C@H](Cc2ccccc2)NC(=O)c2ccco2)CC1	8.6	1.3	.	11.4	-1.6	.
CCOC(=O)C1=C(c2ccccc2)N=c2s/c(=C\c3cccc(O)c3)c(=O)n2C1c1cccs1 (stereo unspecified)	31.8	31.1	-4.0	10.4	28.8	54.0*
O=C(CCN1N=C(c2ccccc2)CCC1=O)NCCCN1CCOCC1	16.4	9.9	-18.0	3.2	-1.2	16.3
COc1cccc(/C=N/Nc2cc(N3CCOCC3)ncn2)c1O	47.0	-12.8	-10.0	44.6	-20.1	98.9*
O=C(Nc1nnc(-c2cccs2)o1)c1cccc(C(F)(F)F)c1	5.9	7.4	18.4	2.1	4.7	92.2*
SMILES	tim23-1 inh	tim10-1 inh	NALP1 inh	NLRP3 yeast inh	TIM10 inh	SKKanGAS inh
O=S(=O)(c1ccccc1Br)N1CCN(c2ncccn2)CC1	35.2	14.9	36.0*	41.5	-6.3	8.0
CCSCc1nnc(SCC(=O)Nc2nc(C)cs2)n1C	21.9	10.8	41.0*	7.2	-4.9	1.2
Cc1sc2ncnc(N3CCC(C(=O)NCC(=O)Nc4ccc(F)c(F)c4)CC3)c2c1C	7.2	3.1	13.3	9.0	0.5	53.2*
O=C(O)c1ccc(NC(=S)NC(=O)c2cccc(COc3ccccc3)c2)cc1	17.1	27.4	-2.5	12.4	28.6	58.1*
Oc1cccc(/C=C/c2ccc3cccc(O)c3n2)c1	46.6	24.0	4.5	20.7	35.2	57.4*
N#C/C(=C(/O)CN1CCN(c2ccccc2F)CC1)c1nc(-c2ccccc2)cs1	6.9	23.5	-1.8	0.2	-6.5	55.3*
O=C(NCC[C@@H]1C[C@@H]2C=C[C@H]1C2)c1cc(COc2ccc(F)cc2F)on1	32.8	32.5	25.9	32.1	3.9	4.7
O=C(NC(=S)NNC(=O)c1cccs1)c1ccccc1	-15.8	5.4	11.9	7.9	9.1	86.4*
O=C(CN1CCN(S(=O)(=O)c2cccs2)CC1)N1CCCCC1	4.4	-11.1	.	1.4	-3.5	.
Clc1ccc2nc(-c3ccccn3)c(Nc3ccc4c(c3)OCO4)n2c1	.	.	12.6	.	.	92.1*
CC(NC(=O)CSc1nc(C2CC2)n(-c2ccccc2)n1)c1ccco1 (stereo unspecified)	16.1	15.2	.	14.2	-2.5	.
CCOC(=O)c1c(NC(=O)COC(=O)c2ccc(C)s2)sc2c1CC(C)(C)NC2(C)C	27.1	24.6	.	33.8	20.9	63.4*
O=C(COC(=O)c1nc(Cl)ccc1Cl)NC1CCCCC1	12.5	12.0	.	1.8	-5.1	.
CC(C)(C)C(=O)NC(=S)NNC(=O)c1ccc(-c2ccccc2)cc1	48.8	8.5	6.5	43.7	-30.9	91.0*
S=c1[nH]nc(-c2cc(-c3ccccc3)n[nH]2)n1/N=C/c1cccc(Cl)c1	23.7	38.9	3.7	22.7	24.3	60.0*
COc1ccc(/C=N/NC(=O)c2ccc3c(c2)OCO3)c(C(=O)O)c1OC	10.5	14.7	-4.2	7.8	8.9	-1.2
CCc1ccc(NC2=NCC(c3ccccc3)S2)cc1 (stereo unspecified)	30.6	25.1	35.3*	24.0	35.4	94.0*
Cc1ccccc1CN(C)CC(=O)Nc1ccccc1-c1ccccc1	12.6	34.3	28.7	1.5	-14.9	53.4*
COc1ccc(C(=O)Oc2cc(N)n(S(=O)(=O)c3ccc(C)cc3)n2)cc1	29.0	23.4	3.2	17.4	36.1	14.2
CCC(C)NC(=O)C1CC(=O)N(CCc2ccc(F)cc2)C1 (stereo unspecified)	8.7	14.1	20.3	13.7	7.7	-10.4
CC1(C)COC(/C=C/c2ccc([N+](=O)[O-])cc2)=N1	.	.	88.6*	.	.	0.8
CCc1nc(Nc2ccc3c(c2)OCCO3)c2oc3ccccc3c2n1	32.9	34.8	33.8*	10.5	28.5	13.4
Nc1c(S(=O)(=O)c2ccccc2)c2nc3ccccc3nc2n1/N=C/c1cccc(O)c1	29.5	26.9	10.0	-0.6	11.2	56.4*
CCCCN(C(=O)c1ccc(-n2nc(C)cc2C)cc1)c1c(N)n(CCC)c(=O)[nH]c1=O	8.8	1.4	.	6.7	2.9	.
